Results from PubChem BioAssay (NCI).
About 83,000 compounds went through this panel and 20% of them were active in at least one assay; those are over-represented in the sample as a whole.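 How to read the values: 0–100, growth inhibition (40 = 60% inhibited); 0, no net growth; -100 to 0, cell death (-40 = 40% of starting cells died; -100 = all dead).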 Unmarked numbers belong to inactive results. Activity calls are given as the source filed them. Rule for the calls: active = growth percent below 10; inactive = the rest.

Legend:
Experiment in all cases: NCI-60 one-dose screen, 48 h (100 = growth as untreated, 0 = no growth, -100 = all killed)
Conditions in all cases: 10 µM unless noted
DU-145 prostate = test system: DU-145 prostate
K-562 leukemia = test system: K-562 leukemia
MALME-3M melanoma = test system: MALME-3M melanoma
MDA-MB-231 breast = test system: MDA-MB-231 breast
RXF 393 renal = test system: RXF 393 renal
SF-268 CNS = test system: SF-268 CNS
SF-295 CNS = test system: SF-295 CNS
SF-539 CNS = test system: SF-539 CNS
UACC-257 melanoma = test system: UACC-257 melanoma
M14 melanoma = test system: M14 melanoma
HCT-15 colon = test system: HCT-15 colon
HT29 colon = test system: HT29 colon
SNB-75 CNS = test system: SNB-75 CNS
SNB-19 CNS = test system: SNB-19 CNS
U251 CNS = test system: U251 CNS
PC-3 prostate = test system: PC-3 prostate
SK-MEL-5 melanoma = test system: SK-MEL-5 melanoma
UACC-62 melanoma = test system: UACC-62 melanoma
LOX IMVI melanoma = test system: LOX IMVI melanoma
SK-MEL-28 melanoma = test system: SK-MEL-28 melanoma

| Structure (SMILES) | growth (DU-145 prostate) | growth (K-562 leukemia) | growth (MALME-3M melanoma) | growth (MDA-MB-231 breast) | growth (RXF 393 renal) | growth (SF-268 CNS) | growth (SF-295 CNS) | growth (SF-539 CNS) | growth (UACC-257 melanoma) | growth (M14 melanoma) | growth (HCT-15 colon) | growth (HT29 colon) | growth (SNB-75 CNS) | growth (SNB-19 CNS) | growth (U251 CNS) | growth (PC-3 prostate) | growth (SK-MEL-5 melanoma) | growth (UACC-62 melanoma) | growth (LOX IMVI melanoma) | growth (SK-MEL-28 melanoma) |
| --- | --- | --- | --- | --- | --- | --- | --- | --- | --- | --- | --- | --- | --- | --- | --- | --- | --- | --- | --- | --- |
| O=C1NC(=Nc2ccc(Cl)cc2)S/C1=C\c1cn(-c2ccccc2)nc1-c1ccccc1 | 89% | 92.1% | 83.8% | 88.4% | 97% | 84.5% | 94.5% | 81% | 91.6% | 97.1% | 76% | 77.5% | 65.8% | 90.2% | 18.4% | 56.5% | 94.9% | 87.1% | 90.5% | 97.8% |
| O=C(N=c1oc2ccccc2cc1-c1cc2ccccc2[nH]1)c1ccc(Cl)cc1 | 51.3% | 26.5% | 94.1% | 51.2% | 59.9% | 35.5% | 60.3% | 52.8% | 98.7% | 79.7% | 25.7% | 65.7% | 53.6% | 32.6% | 28.9% | 27.2% | 96.1% | 63.1% | 60.5% | 95.3% |
| CCCCCCCCCOc1c(OC)cc(C2CC(=O)Nc3c2c(C)nn3-c2nc3ccccc3[nH]2)cc1OC (stereo not given) | 1.94% (active) | 9.07% (active) | -58.3% (active) | -75% (active) | -83.4% (active) | -58.8% (active) | -59.1% (active) | -86.3% (active) | 15.5% | -25.5% (active) | -30.8% (active) | -37.9% (active) | -48.8% (active) | -4% (active) | -51.6% (active) | -3.05% (active) | -99.4% (active) | -62.4% (active) | -95.8% (active) | -47.4% (active) |
| CN1CCN(CCCOc2ccc3nc(Nc4ccc(F)c(F)c4)ccc3c2)CC1 | 39.9% | -30.3% (active) | 3.13% (active) | -31.6% (active) | 48.6% | 46.5% | -51.4% (active) | 14.3% | -52.9% (active) | -53.1% (active) | -29.3% (active) | -36.2% (active) | 24.3% | 26.5% | 13.7% | 22.5% | -6.85% (active) | -67.1% (active) | -89.5% (active) | -67.4% (active) |
| Cc1cccc(NC(=O)CSc2nc3ccccc3[nH]2)c1 | 107% | 102% | 105% | 88.5% | 99% | 95.2% | 105% | 98.1% | 111% | 107% | 104% | 122% | 84.2% | 94.9% | 101% | 91% | 103% | 85.1% | 96.8% | 101% |
| CC/C=C\C/C=C\C[C@H](O)C/C=C1/C(=O)C=C[C@@H]1C/C=C\CCCC(=O)O | 35.4% | 10.5% | 47% | 25.6% | 68.5% | 53.9% | 86.2% | 32.7% | 31.3% | 14.3% | 48% | 12.6% | 80.7% | 44.3% | -27.9% (active) | 30.1% | 20.7% | -43.4% (active) | -10.1% (active) | 17.5% |
| c1ccc(Nc2nc(-c3ccccn3)cs2)nc1 | 26.5% | 17.2% | 9.26% (active) | 38.9% | -18.8% (active) | 20.7% | 11.9% | 0.697% (active) | 11.5% | -32.8% (active) | 20.1% | 27.4% | 42.7% | 18.6% | 7.62% (active) | 38% | 11% | -14.6% (active) | 1.84% (active) | 50.3% |
| Cn1ccc2c(c1=O)C(=O)c1nccc3c1c-2nc1ccccc13 | -88.3% (active) | -46.6% (active) | 89.3% | -85.5% (active) | 40.8% | -69.2% (active) | -66% (active) | -28.9% (active) | 108% | 82.9% | -61.4% (active) | -76.7% (active) | 60.2% | -74.4% (active) | -92.9% (active) | -44.8% (active) | 95% | 91.7% | -98.4% (active) | 106% |
| COc1ccc2c(c1)O/C(=C\c1cccc(OCC(=O)Nc3nc4ccccc4s3)c1)C2=O | 28.6% | 5.15% (active) | -43.8% (active) | 74.8% | -29.3% (active) | 24.2% | 99.7% | 97.6% | 106% | 42.9% | 81.5% | 110% | 102% | 83.6% | 70.5% | 35% | 96.7% | 83.9% | -85% (active) | 96.7% |
| COc1cc(C2CC(c3ccc(Nc4ccnc5cc(Cl)ccc45)cc3)=NN2C=O)cc(OC)c1OC (stereo not given) | 66.4% | 26% | 25.2% | 85.8% | 83.6% | 90.1% | 75.2% | 73.2% | 60.1% | 75.1% | 48.8% | -37.3% (active) | 75.7% | 82% | 44.6% | 80.6% | 37.3% | 46.3% | 0.138% (active) | 22.4% |
| Cc1nc2ccccc2c(/C=C/c2ccc(Cl)cc2)c1C(=O)/C=C/c1ccc(F)cc1 | -8.13% (active) | 5.45% (active) | -6.33% (active) | 1.67% (active) | -48.9% (active) | 48.6% | 12.3% | -61.2% (active) | 15% | 5.81% (active) | -15.4% (active) | 5.82% (active) | 51.7% | -26% (active) | -76.8% (active) | 20.4% | 8.11% (active) | 0.679% (active) | -90.3% (active) | -27.7% (active) |
| O=C(/C=C/c1c(Cl)nc2sccn12)c1ccc(F)c(F)c1 | 96.1% | 48.1% | 113% | 81.8% | 69.7% | 81.4% | 91.9% | 96.5% | 73.9% | 87.2% | 90.4% | 87% | 60.4% | 87.9% | 90.7% | 78.8% | 66.4% | 68.7% | 92% | 96% |
| Cc1ccc2nc3ccccc3c(NCc3ccccc3)c2c1 | 35.8% | 10.9% | 55.2% | 35.8% | 1.32% (active) | 69% | 28.1% | 23.2% | 56.6% | 45.6% | 18% | 11.6% | 65% | 31.8% | 37% | 29.7% | 58.8% | 56.4% | 9.08% (active) | 78% |
| CC(=O)n1c(-c2ccc(Cl)cc2)nc2c(c1=O)C(c1ccc(Cl)cc1)c1sc3c(Cl)cccc3c1O2 (stereo not given) | 2.09% (active) | -0.184% (active) | 51.8% | -28.8% (active) | -25.4% (active) | -0.0873% (active) | -20% (active) | -63.2% (active) | 21.3% | -39.3% (active) | -37.4% (active) | -52.4% (active) | -22% (active) | 14.2% | -37.7% (active) | 4.54% (active) | -17.7% (active) | 3.42% (active) | -33.8% (active) | 18% |
| COc1ccc(-c2nc3c(c(=O)n2C(C)=O)C(c2ccc(Cl)cc2)c2sc4c(Cl)cccc4c2O3)cc1 (stereo not given) | -5.67% (active) | 2.48% (active) | 39.8% | -41.2% (active) | -27.4% (active) | -9.95% (active) | 1.12% (active) | -51.8% (active) | 12.2% | -36.3% (active) | -29.1% (active) | -49.4% (active) | -12.7% (active) | 12.7% | -34.3% (active) | 1.24% (active) | -23.3% (active) | 5.57% (active) | -49.6% (active) | 23.4% |
